{
  "source": "PubChem BioAssay AID651636",
  "about": "(Sanford-Burnham Center for Chemical Genomics, 2012)",
  "note": "About 3,000 (0.83%) of roughly 360,000 compounds were called active. The full list was thinned out, with actives kept by preference. Unmarked numbers belong to inactive results. Rule as the data show it: active = inhibition above about 38%; inactive = the rest.",
  "data": [
    {"target": "G-protein coupled receptor 183 (Homo sapiens) (UniProt P32249)", "sequence (P32249 whole entry, looked up, the tested form may be a part)": "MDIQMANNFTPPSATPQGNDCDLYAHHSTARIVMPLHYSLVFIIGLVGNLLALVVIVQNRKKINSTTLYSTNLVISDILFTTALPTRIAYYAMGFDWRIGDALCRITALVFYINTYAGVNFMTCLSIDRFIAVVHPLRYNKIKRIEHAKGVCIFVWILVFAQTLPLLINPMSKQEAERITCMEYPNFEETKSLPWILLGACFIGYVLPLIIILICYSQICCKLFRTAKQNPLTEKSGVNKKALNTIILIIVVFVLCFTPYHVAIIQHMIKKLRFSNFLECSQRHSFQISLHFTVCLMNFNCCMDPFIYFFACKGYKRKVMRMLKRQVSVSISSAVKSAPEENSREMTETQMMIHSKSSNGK", "test": "EBI2 receptor antagonists, beta-arrestin recruitment, primary screen, cell-based, luminescence, 7a,25-OHC stimulation, uHTS (AID 651636);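 also: enzyme fragment complementation signal reports receptor beta-arrestin coupling in cells; 0% = agonist plus DMSO wells and 100% = wells without agonist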", "settings": "7a,25-OHC stimulated, at 5 µM, stronger effect = higher value", "values": [
      {"compound": "CCOc1ccc(N(CC(=O)OC)S(=O)(=O)c2c(C)noc2C)cc1", "inhibition": "1.12%"},
      {"compound": "O=C(c1cc2ccccc2o1)N1CCN(S(=O)(=O)c2ccc(Cl)s2)CC1", "inhibition": "91.3% (active)"},
      {"compound": "Cc1ccc(S(=O)(=O)NCCSC(C)(C)C)cc1", "inhibition": "-0.527%"},
      {"compound": "Cc1ccc(CSCCNC(=O)CN(c2ccc(F)cc2)S(C)(=O)=O)cc1", "inhibition": "59% (active)"},
      {"compound": "CCOC(=O)[C@]12CCCC=C1N(CCC1=CCCCC1)C(=O)[C@H](CC(=O)N1CCSCC1)C2", "inhibition": "7.49%"},
      {"compound": "CC1(Cc2ccccc2C#N)C(=O)Nc2ccc(-c3ccc4[nH]ccc4c3)cc21", "note": "(configuration not stated)", "inhibition": "47.3% (active)"},
      {"compound": "Cc1ccc(NC(=O)C2CC(=O)N(c3ccc4c(c3)OCCO4)C2)cc1S(=O)(=O)N1CCCCCC1", "note": "(configuration not stated)", "inhibition": "14.6%"},
      {"compound": "COc1cccc(-c2cc(C(=O)N3CCN(c4ccccc4OC)CC3)no2)c1", "inhibition": "56.8% (active)"},
      {"compound": "O=C(NCc1ccc(F)cc1)c1cc(C2CCCCN2C(=O)C2CCCCC2)on1", "note": "(configuration not stated)", "inhibition": "13.6%"},
      {"compound": "CO[C@@H]1CN(C)C(=O)c2cc(NC(=O)C3CC3)ccc2OC[C@H](C)N(C(=O)CN2CCOCC2)C[C@@H]1C", "inhibition": "-1.87%"},
      {"compound": "CCOC(=O)c1cccc(NC(=O)CN(c2ccc(C)cc2)S(=O)(=O)c2c(C)noc2C)c1", "inhibition": "15.3%"},
      {"compound": "N#CC1=C(SCc2ccc(C#N)cc2)N=C(N)C(c2nc(-c3ccccc3)cs2)C12CCCCC2", "note": "(configuration not stated)", "inhibition": "15.1%"},
      {"compound": "CC(Sc1ccccc1F)C(=O)Nc1cccc(S(=O)(=O)N2CCOCC2)c1", "note": "(configuration not stated)", "inhibition": "7.64%"},
      {"compound": "CCc1nc2ccc(C(=O)Nc3cc(-c4ccccc4)ccc3OC)cn2c1N(CC)CC(=O)N(C)C", "inhibition": "17%"},
      {"compound": "O=C(CSc1nc(C2CC2)nc2ccccc12)Nc1cccc(O)c1", "inhibition": "-2.33%"},
      {"compound": "O=C1C=C(c2cccc(Br)c2)C[C@@H](c2ccc(F)cc2)C1", "inhibition": "36.7%"},
      {"compound": "CC(C)NC(=O)NNc1c(Cl)cncc1Cl", "inhibition": "1.07%"},
      {"compound": "COc1ccc(C(C#N)=C2C=CC(=NO)c3ccccc32)cc1", "inhibition": "17.2%"},
      {"compound": "CCCCOCCCNC(=O)C[C@@H]1C[C@@]2(C(=O)OCC)CCCC=C2N(CCC2=CCCCC2)C1=O", "inhibition": "1.45%"},
      {"compound": "COc1cccc(NC(=O)Cn2c3ccc(F)cc3c3nc4n(c(=O)c32)CCS4)c1", "inhibition": "80.8% (active)"},
      {"compound": "OCCC#Cc1ccc(N2C(c3ccsc3)=Cc3ccc(F)cc3C2c2c[nH]c3ccccc23)cc1", "note": "(configuration not stated)", "inhibition": "10.6%"},
      {"compound": "CCCC(C(=O)N1CCOCC1)N1C(=O)C2C3C=CC(C3)C2C1=O", "note": "(configuration not stated)", "inhibition": "-18.5%"},
      {"compound": "CC(=O)Nc1ccc(N2C(=O)CCC2=O)cc1C", "inhibition": "4.9%"},
      {"compound": "CN1CCN(c2cc(=O)n(-c3ccc(Cl)cc3)c(=O)[nH]2)CC1", "inhibition": "-7.79%"},
      {"compound": "Cc1ccc(C)c(C(=O)N2CCC(n3nccc3NC(=O)C3CC3)CC2)c1", "inhibition": "5.07%"},
      {"compound": "C/C(=N\\NC(=O)C1(C)CC1(Br)Br)c1ccc(C)cc1C", "note": "(configuration not stated)", "inhibition": "4.16%"},
      {"compound": "Cc1ccc(CN2CC(C(=O)N3CCN(S(=O)(=O)c4ccccc4)CC3)CC2=O)cc1", "note": "(configuration not stated)", "inhibition": "3.15%"},
      {"compound": "COc1ccc(N2CCN(c3ccc([N+](=O)[O-])nc3)CC2)cc1", "inhibition": "6.82%"},
      {"compound": "O=C(/C=C/c1ccc(OCc2c(F)cccc2Cl)cc1)N1CCOCC1", "inhibition": "7.94%"},
      {"compound": "Oc1ccc2ccccc2c1N=Nc1nccs1", "inhibition": "58.9% (active)"},
      {"compound": "Cc1ccc(S(=O)(=O)N2CCN(CC(=O)N/N=C/c3ccc(Br)s3)CC2)cc1", "inhibition": "66.9% (active)"},
      {"compound": "CC(C)CCN1CCN(C/C=C/c2ccco2)CC1CCO", "note": "(configuration not stated)", "inhibition": "2.4%"},
      {"compound": "CNC(=O)C1CC(=O)N(c2ccc(OCC(=O)Nc3ccccc3C)cc2)C1", "note": "(configuration not stated)", "inhibition": "2.34%"},
      {"compound": "COc1ccccc1-n1c(=S)[nH]c2c(sc(=S)n2-c2ccc(C)cc2C)c1=O", "inhibition": "0.762%"},
      {"compound": "Cc1ccc(N2CC(C(=O)Nc3ccc(S(=O)(=O)N4CCCC4)cc3)CC2=O)cc1C", "note": "(configuration not stated)", "inhibition": "45.4% (active)"},
      {"compound": "Cn1c(=O)c(=O)n(C)c2cc(S(=O)(=O)CCC(=O)N3CCCCC3)ccc21", "inhibition": "-3.96%"},
      {"compound": "CC1(C)OC(=O)C2=C(C[C@@H](C3CCCC3)O[C@@H]2c2ccc(Cl)cc2)O1", "inhibition": "-3.37%"},
      {"compound": "COc1cccc(-c2ccc3c(c2)N(Cc2ccccc2OC)C(=O)C(C)S3)c1", "note": "(configuration not stated)", "inhibition": "27.4%"},
      {"compound": "Cc1cccn2c(=O)nc(SCC(=O)NCc3ccccc3Cl)nc12", "inhibition": "-6.29%"},
      {"compound": "CS(=O)(=O)N(CC(=O)N1CCN(c2ccc(F)cc2)CC1)C1CCCCC1", "inhibition": "-6.78%"},
      {"compound": "O=C(c1ccc(OC2CCN(C(=O)c3cccnc3)CC2)cc1)N1CCCCCC1", "inhibition": "-4.37%"},
      {"compound": "CCCCC/C=C/C1=CC(=O)C[C@H](c2ccc(Cl)cc2)C1", "inhibition": "4.95%"},
      {"compound": "O=C(C(c1ccccc1)c1ccccc1)N1CCN(CC(O)COc2ccccc2)CC1", "note": "(configuration not stated)", "inhibition": "53.5% (active)"},
      {"compound": "Cc1c(Br)c([N+](=O)[O-])nn1CC(=O)N1CCN(Cc2ccccc2)CC1", "inhibition": "-9.97%"},
      {"compound": "Oc1c(CN2CCN(c3ccc(F)cc3)CC2)cc(Cl)c2cccnc12", "inhibition": "54.1% (active)"},
      {"compound": "O=C1/C(=C\\c2ccc(O)cc2)CCC1CNc1ccc(Cl)cc1", "note": "(configuration not stated)", "inhibition": "20.4%"},
      {"compound": "CCCCC[C@H](C)N1C[C@@H](COCc2ccccc2)Oc2cc(N3CC[C@@H](N(C)C)C3)ccc2S1(=O)=O", "inhibition": "1.65%"},
      {"compound": "COc1ccc([C@H]2CC(=O)C=C(/C=C/c3ccccc3)C2)cc1", "inhibition": "34.9%"},
      {"compound": "O=C(CCCC(=O)N(CC(=O)NC1CCCC1)Cc1ccccc1Cl)Nc1ccccn1", "inhibition": "-4.48%"},
      {"compound": "CCC1CO/C(=C(\\C(=C(Cl)Cl)N2CCOCC2)[N+](=O)[O-])N1", "note": "(configuration not stated)", "inhibition": "-3.56%"},
      {"compound": "CCCCCN1CC(O)=C(c2nc(-c3ccc(Cl)cc3)cs2)C1=N", "inhibition": "-3.67%"},
      {"compound": "CCOc1ccc(CCN2C(=S)N([C@@H](CC(C)C)CN3CCC[C@@H]3CN3C(=S)NC[C@@H]3Cc3ccc(O)cc3)C[C@@H]2CC(C)C)cc1", "inhibition": "17.1%"},
      {"compound": "O=C1/C(=C\\c2ccc([N+](=O)[O-])cc2)CS(=O)(=O)C/C1=C/c1ccc([N+](=O)[O-])cc1", "inhibition": "50.3% (active)"},
      {"compound": "COc1ccc(N(CC(=O)Nc2cc(OC)ccc2OC)S(=O)(=O)c2c(C)noc2C)cc1", "inhibition": "65.5% (active)"},
      {"compound": "CN1CCN(C(=O)Cn2c(C(F)(F)F)nc3ccccc32)CC1", "inhibition": "-3.36%"},
      {"compound": "COc1cccc(NC(=O)CC2C(=O)NCCN2C(=S)Nc2ccc(F)cc2)c1", "note": "(configuration not stated)", "inhibition": "9.02%"},
      {"compound": "CCN(Cc1ccncc1)C(=O)c1cccc(S(=O)(=O)N2CCOCC2)c1", "inhibition": "-5.08%"},
      {"compound": "CCOc1ccc(CCN2C(=S)N([C@@H](CC(C)C)CN3CCC[C@@H]3CN3C(=S)NC[C@@H]3Cc3ccc(O)cc3)C[C@@H]2Cc2ccc(O)cc2)cc1", "inhibition": "51.8% (active)"},
      {"compound": "O=C(CCc1ccccc1)NNC(=O)COc1ccc(Cl)cc1", "inhibition": "38.4% (active)"},
      {"compound": "Nc1[nH][nH]c(=O)c1N=Nc1ccc2c(c1)OCO2", "inhibition": "-4.76%"},
      {"compound": "O=c1oc2ccccc2cc1-c1cn(-c2ccccc2)c(=S)[nH]1", "inhibition": "-9.67%"},
      {"compound": "Cc1ccc(S(=O)(=O)N2CCN(C(=O)COC(=O)c3c(C)cc(C)cc3C)CC2)c(C)c1", "inhibition": "3.87%"},
      {"compound": "CCC(C(=O)NC1CCCCC1)N(C(=O)c1snc(C(N)=O)c1N)c1ccc(OC)cc1OC", "note": "(configuration not stated)", "inhibition": "8.28%"},
      {"compound": "COc1ccc(/C=C(/NC(=O)c2ccccc2)C(=O)Nc2cccc(C(=O)O)c2)cc1", "inhibition": "-12.6%"},
      {"compound": "COC(=O)c1ccc(CN(c2ccccc2OC)S(=O)(=O)c2cccs2)o1", "inhibition": "7.2%"},
      {"compound": "Cc1cccc(NC(=O)CN2CCN(CC(=O)NCC3(N4CCCCC4)CCCCC3)CC2)c1C", "inhibition": "-3.14%"},
      {"compound": "CCOC(=O)[C@]12CCCC=C1N(CCC1=CCCCC1)C(=O)[C@H](CC(=O)N1CCCCC1)C2", "inhibition": "8.47%"},
      {"compound": "N#CCCCn1c(O)c(N=NC(=O)C(O)c2ccccc2)c2ccccc21", "note": "(configuration not stated)", "inhibition": "10.8%"},
      {"compound": "CCCCNC(=S)N/N=C1\\CCCCc2ccccc21", "inhibition": "6.96%"},
      {"compound": "Cc1ccc(-c2nn(-c3ccccc3)cc2/C=C/C(=O)Nc2cccc(S(N)(=O)=O)c2)cc1", "inhibition": "41.1% (active)"},
      {"compound": "Cc1c(C(=O)N2CCN(c3ccc(F)cc3)CC2)oc2c1C(=O)CCC2", "inhibition": "-8.48%"},
      {"compound": "O=C(CC1SC(N2CCCC2)=NC1=O)Nc1ccc(C(=O)NCCc2ccc(F)cc2)cc1", "note": "(configuration not stated)", "inhibition": "-2.4%"},
      {"compound": "COC(=O)CNC(=O)C(CCSC)NC(C)=O", "note": "(configuration not stated)", "inhibition": "5.29%"},
      {"compound": "COc1cc(C(C)=O)ccc1OC(=O)CN1C(=O)c2ccccc2C1=O", "inhibition": "-7.55%"},
      {"compound": "COCc1cc(C)n(CC(=O)NCC2CCCO2)c(=O)c1C#N", "note": "(configuration not stated)", "inhibition": "2.55%"},
      {"compound": "CN(C)C(=O)c1cccc(-c2cnc3sc(NCc4ccc5c(c4)OCO5)nn23)c1", "inhibition": "-1.54%"},
      {"compound": "Cc1cnc(CN(C)C(=O)CC2C(=O)NCCN2Cc2cccc(F)c2F)[nH]1", "note": "(configuration not stated)", "inhibition": "-7.04%"},
      {"compound": "CC(CNS(=O)(=O)c1ccc(Br)cc1)CN(C)C", "note": "(configuration not stated)", "inhibition": "0.0488%"},
      {"compound": "CCn1c(=S)sc2c(=O)n(CC(=O)Nc3ccc(OC)cc3)c(C)nc21", "inhibition": "1.99%"},
      {"compound": "Cc1[nH]c(=O)c(C(=O)/C=C/c2ccccc2)c2c1CCCC2", "inhibition": "-9.45%"},
      {"compound": "COc1ccc(N(CC(=O)NCCSCc2cccc(Cl)c2)S(C)(=O)=O)cc1", "inhibition": "-2.19%"},
      {"compound": "O=C(Nc1cc2c3c(c1)CC(=O)N3CCC2)c1ccccc1F", "inhibition": "-3.38%"},
      {"compound": "O=C(NCCN1CCOC1=O)C1CCC(=O)N(CCc2ccc(Cl)cc2)C1", "note": "(configuration not stated)", "inhibition": "5.95%"},
      {"compound": "CC(C)(C)OC(=O)C[C@@H]1C/C=C\\C[C@@H](CC(=O)N[C@@H](CO)Cc2ccccc2)C(=O)N2CCC[C@H]2COC1=O", "inhibition": "1.7%"},
      {"compound": "CCN1CCN(C(=O)CSc2ccc(C)cc2)CC1", "inhibition": "70.3% (active)"},
      {"compound": "N#Cc1ccc(C(c2nnnn2CCc2ccccc2)N2CCCCCC2)cc1", "note": "(configuration not stated)", "inhibition": "50.2% (active)"},
      {"compound": "CCCCN=C1C([N+](=O)[O-])=CC=C2C1=NC1(CCCCC1)N2O", "inhibition": "68.4% (active)"}
    ]}
  ]
}
